Assay results: PubChem BioAssay (NCI)
About 79,000 compounds went through this panel and 15% of them were active in at least one assay; those are over-represented in the sample as a whole. A number with no mark means an inactive call. Active and inactive are the calls of the source. Cut-off read from the data, not from the text of the source: active = growth inhibition above about 70%; inactive = the rest.

Legend:
[1] = NCI Yeast Anticancer Drug Screen. Data for the rad50 strain (AID 155);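 note: 0% = growth of vehicle-only cultures of the same strain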; conditions: S. cerevisiae rad50 strain growth inhibition; at 50.0 µM; stronger effect = higher value
In short: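 Vehicle-treated cultures provide the reference for the growth inhibition reported for compound-exposed, repair-deficient yeast.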

[2] = NCI Yeast Anticancer Drug Screen. Data for the mec2-1 strain (AID 157); conditions: S. cerevisiae mec2-1 strain, at 50.0 µM, stronger effect = higher value
In short: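 Using mec2-1 yeast: add compound, measure growth, express inhibition versus vehicle-treated cultures.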

[3] = NCI Yeast Anticancer Drug Screen. Data for the sgs1 mgt1 strain (AID 161);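 note: 0% = growth of cultures given vehicle only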; conditions: S. cerevisiae sgs1 mgt1 strain, at 50.0 µM, stronger effect = higher value
In short: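 Compounds are added to genetically altered yeast, and growth is compared with cultures given vehicle alone to give percent inhibition.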

[4] = NCI Yeast Anticancer Drug Screen. Data for the cln2 rad14 strain (AID 165);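 note: 0% = growth equal to vehicle treated cultures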; conditions: S. cerevisiae cln2 rad14 strain, at 50.0 µM, stronger effect = higher value
In short: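 Yeast strain cln2 rad14, bearing defects in cell cycle control and DNA repair, serves as the test system; values reflect growth inhibition compared with vehicle.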

[5] = NCI Yeast Anticancer Drug Screen. Data for the bub3 strain (AID 167); conditions: S. cerevisiae bub3 mutant strain, at 50.0 µM, stronger effect = higher value
In short: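 Mutant yeast screening strain plus compound; vehicle-treated cultures serve as the 0% inhibition reference.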

[6] = NCI Yeast Anticancer Drug Screen. Data for the mlh1 rad18 strain (AID 175); conditions: S. cerevisiae mlh1 rad18 strain growth inhibition; at 50.0 µM; stronger effect = higher value
In short: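 Steps: expose repair-defective yeast to compound; measure growth; express inhibition against vehicle-treated controls.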

Compound | growth inhibition [1] | growth inhibition [2] | growth inhibition [3] | growth inhibition [4] | growth inhibition [5] | growth inhibition [6]
Cc1cccc(C)c1NC(=O)/C(=N/NC(N)=S)C(C)C(=O)c1ccc(Cl)cc1 (stereo not given) | 12.6% | 6.35% | 19.6% | 13.3% | 4.5% | 22.3%
CCOC(=O)C1=C(Nc2ccc(F)cc2)C(=O)N(C(C)(C)C)C1 | 8.05% | 1.3% | 27.5% | 6.35% | 31.4% | 21.6%
CCOC(=O)NN(C(=O)OCC)C(C(=O)C1CCCCC1)N(NC(=O)OCC)C(=O)OCC | 21.4% | -21.6% | 18.9% | 11.2% | -3.55% | -8.4%
CCCCCCCCCCCCCCCCCCCCCC | -28.1% | -26.1% | -8.7% | 0% | -25.9% | -18.1%
CC(=O)OCC1OC(c2ccccc2)C/C(=N/O)C1OC(C)=O (stereo not given) | 90.8% (active) | 98.5% (active) | 97.8% (active) | 96.8% (active) | 87.8% (active) | 97.7% (active)
C=CCNC(=O)NCCCCC(NC(C)=O)C(=O)NCc1ccccc1 (stereo not given) | -25.4% | -18.4% | -13.6% | 2.35% | -16.8% | -10%
CC(C)=C1CCC/C1=N\Nc1ccc([N+](=O)[O-])cc1[N+](=O)[O-] | -5.9% | -1.35% | 0.15% | -25.8% | 4.6% | -8.75%
COC(=O)CCc1nc2ccccc2c(=O)[nH]1 | 6.45% | 1.05% | -6.05% | -35.8% | -14.9% | -12.4%
CCCCOC(=O)C(C)OC(=O)/C=C\C(=O)OC(C)C(=O)OCCCC (stereo not given) | 7.5% | -7.5% | 6.9% | 4.05% | 2.4% | 15.9%
C/C=C\CCCCCCCCCCCCCCCC | -1.15% | -12.1% | -0.6% | 13.4% | -6.9% | 16.8%
Cc1ccc(O)c(C2CC(C#N)CCN2C)c1 (stereo not given) | -0.65% | -12.2% | -16.5% | -6.35% | -18.9% | -7.3%
CCOC(=O)c1c(C)[nH]c(=S)c(C#N)c1-c1ccco1 | 17.7% | 6.15% | 10.8% | 4.4% | -3.35% | 28%
CCCCCCOC(=O)NC1c2ccccc2Oc2ccccc21 | -0.35% | 7.15% | 10.1% | -7.2% | 7.45% | 3.15%
CCOC(=O)C(c1ccccc1)C(Cc1ccccc1)(c1ccccc1)c1ccccc1 (stereo not given) | 10.1% | 9.2% | 17.3% | 19.6% | -4.6% | 10.7%
COc1cc(C2=N/C(=C\C=C\c3ccccc3)C(=O)O2)cc(OC)c1OC | 16.8% | 16% | 21.9% | 18.9% | 18.8% | 16.9%
S=C(NCc1cccc2ccccc12)Nc1ccccc1 | -9.3% | 7.8% | 39% | -27.5% | 8.8% | 20.9%
O=c1[nH]c2ccccc2nc1/C=C\NC(=S)Nc1cc(Cl)ccc1Cl | -45.5% | -32.1% | -44.1% | -14.8% | -30.6% | -40.1%
C[N+]([O-])=C(c1ccccc1)c1ccccc1 | -15.7% | 5.55% | -9.4% | 4.5% | -30.8% | -4.9%
COc1ccc(N=Nc2ccc(OC)cc2C)c(C)c1 | 1.7% | -2.3% | 1.9% | -4.7% | 10% | 7.15%
COCCCNC1=C(C#N)C(=O)NC(c2cccc([N+](=O)[O-])c2)S1 (stereo not given) | -9.7% | -27.4% | 1.75% | 7.85% | -9.8% | -32.7%
